# According to PubChem BioAssay AID2235 (The Scripps Research Institute Molecular Screening Center, 2010):
# Among all 320,000 compounds or so, about 2,800 (0.88%) were called active. The list comes from a sample in which actives are over-represented; it also holds similar structures and randomly drawn compounds. Unmarked numbers belong to inactive results.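 How the source made its calls: active means inhibition above the mean inhibition of all tested compounds plus 3 SD, computed separately for each screening campaign (cut at about 15% in these data); inactive means the rest.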
# Target: Serine/threonine-protein phosphatase PP1-alpha catalytic subunit (Homo sapiens) (UniProt P62136)
# Sequence (P62136 whole entry, looked up): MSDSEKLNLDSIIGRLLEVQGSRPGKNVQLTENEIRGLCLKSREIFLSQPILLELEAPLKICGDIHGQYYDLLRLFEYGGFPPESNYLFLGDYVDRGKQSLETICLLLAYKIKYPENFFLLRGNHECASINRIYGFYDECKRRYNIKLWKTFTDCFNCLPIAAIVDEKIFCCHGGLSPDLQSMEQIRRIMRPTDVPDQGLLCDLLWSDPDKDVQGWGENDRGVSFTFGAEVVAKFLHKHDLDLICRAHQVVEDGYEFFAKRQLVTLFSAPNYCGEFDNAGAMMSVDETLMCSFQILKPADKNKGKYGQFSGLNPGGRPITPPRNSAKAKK
# Experiment: PP1-alpha phosphatase inhibitors, primary screen, counter-screen for PP5 inhibitor project, biochemical, fluorescence, OMFP substrate, single point (AID 2235)
# Details: purified PP1alpha, at 6.7 µM, active compounds read high
row,Compound,inhibition
1,COc1ccc(NCCc2ccccn2)cc1,1.13%
2,COc1cc(C(C(=O)NC2CCCC2)N(Cc2ccccc2)C(=O)c2snc(C(N)=O)c2N)ccc1O (configuration not stated),-0.55%
3,Cc1ccc2nc(N3C(=O)C(O)=C(C(=O)c4ccco4)C3c3cccc(O)c3)sc2c1 (configuration not stated),21.7% (active)
4,Cc1cc(C)cc(NC(=O)NCc2ccccn2)c1,-2.05%
5,CCOc1ccc(/C=C/C(=O)OCC(=O)c2ccccc2OC)cc1OC,23.7% (active)
6,CC1=C(C(N)=O)C(c2ccc(Br)cc2)n2ncnc2N1 (configuration not stated),1.51%
7,CC(=O)c1ccc(N2C(=NC(=O)C(C)C)SC3CS(=O)(=O)CC32)cc1 (configuration not stated),-3.39%
8,CN(C)c1nc(Nc2ccc(Cl)c(Cl)c2)nc(N(C)C)n1,0.07%
9,FC(F)(F)c1nc(-c2ccccc2)ncc1-c1nnnn1-c1ccccc1,0.75%
10,CCOC(=O)c1nn(-c2cccc(C)c2)cc1C(=O)c1ccccc1,1.33%
11,CCCCC(=O)Nc1ccc(C(=O)Nc2cc(C(F)(F)F)ccc2Cl)cc1,1.1%
12,CC(=O)Oc1ccccc1C1=NN(C(C)=O)C(c2ccccc2)C1 (configuration not stated),-2.36%
13,CCOc1cccc(-c2nn3c(-c4ccccn4)nnc3s2)c1,16.3% (active)
14,COc1ccccc1/C=N/Nc1nc(C)c(C(C)=O)s1,1.23%
15,CC(=O)Oc1cc2c(C(=O)NCCN3CCOCC3)c(C)oc2c2ccccc12,-0.6%
16,Cc1ccc(N2C(=O)C3N=NN(CC(=O)N4N=C(c5cccc6ccccc56)CC4c4ccccc4)C3C2=O)cc1 (configuration not stated),29.8% (active)
17,O=C(NCCc1ccccc1)C1CCC(Cn2c(=O)c3ccccc3n(Cc3cccnc3)c2=O)CC1 (configuration not stated),-0.9%
18,CCCCn1c(SCC(=O)N2CCCC2=O)nc2cc(S(N)(=O)=O)ccc21,2.2%
19,Cc1c(NC(=O)CN2C(=O)C(=O)N(Cc3ccccc3)C2=O)c(=O)n(-c2ccccc2)n1C,-2.42%
20,CCCN(CCC)CCCNC(=O)CNC(=O)c1nn(-c2ccc(OC)cc2)c(=O)c2ccccc12,-4.54%
21,CCOc1ccccc1N1CN(Cc2ccccc2)CNC1=S,-3.54%
22,COc1ccc(C2C(C(C)=O)=C(O)C(=O)N2c2nccs2)cc1 (configuration not stated),-3.06%
23,O=C1CC(c2c(F)cccc2Cl)C(n2cncn2)C(O)=C1C1NCCc2ccccc21 (configuration not stated),3.05%
24,Oc1c(Cl)cc(Cl)c(Cl)c1Cc1c(O)c(Cl)cc(Cl)c1Cl,21% (active)
25,NC(N)=N/N=C/c1ccc(OCc2ccc(Cl)cc2Cl)cc1,37.2% (active)
26,C=CCn1c(SCc2ccc(C(=O)NCCO)cc2)nc2ccccc2c1=O,2.26%
27,COCCC(=O)N1CCC(Oc2ccc(C(=O)NCc3ccon3)cc2)CC1,-0.97%
